Screening results: PubChem, The Scripps Research Institute Molecular Screening Center
In the library only some 3.4% were active in any assay of this set; here they are far more common.
PP5 inh – blocks human protein phosphatase 5 activity; P53041; purified PP5c, OMFP substrate fluorescence; inhibition, % at 6.7 µM; actives 0.18% (n = 320,000);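 active = inhibition above the campaign's mean inhibition across all tested compounds plus 3 SD, cut at about 9.5% in these data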;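 also: 0% = DMSO only and 100% = 100 µM cantharidin control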
Target sequence (P53041 whole entry, looked up): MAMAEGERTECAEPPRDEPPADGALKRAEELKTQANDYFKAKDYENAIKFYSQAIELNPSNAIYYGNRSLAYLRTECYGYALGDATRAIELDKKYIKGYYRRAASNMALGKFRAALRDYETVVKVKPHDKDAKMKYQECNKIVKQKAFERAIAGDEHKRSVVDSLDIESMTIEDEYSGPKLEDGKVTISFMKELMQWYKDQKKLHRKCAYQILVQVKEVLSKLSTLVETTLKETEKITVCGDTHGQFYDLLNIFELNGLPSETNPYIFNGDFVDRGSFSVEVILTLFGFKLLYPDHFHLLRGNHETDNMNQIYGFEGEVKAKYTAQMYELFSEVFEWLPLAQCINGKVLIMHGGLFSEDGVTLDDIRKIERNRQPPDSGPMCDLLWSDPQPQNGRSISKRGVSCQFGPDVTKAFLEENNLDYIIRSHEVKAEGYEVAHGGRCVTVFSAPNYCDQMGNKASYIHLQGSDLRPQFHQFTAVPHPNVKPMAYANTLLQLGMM
PAFAH2 inh – PAFAH2 (human) inhibition | Q99487 | recombinant PAFAH2, FP-rhodamine activity probe, fluorescence polarization | inhibition, % at 3.39 µM | actives 0.99% (n = 340,000);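 active = inhibition above the mean over all tested compounds plus 3 SD, cut at about 30% in these data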;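 also: inhibitors block probe labeling of enzyme so polarization drops; 0% = enzyme with DMSO and 100% = wells lacking PAFAH2 protein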
PP1 inh – counter-screen for PP5 inhibitors: inhibitors of human PP1-alpha. P62136. purified PP1alpha, OMFP fluorescence. inhibition, % at 6.7 µM. actives 0.9% (n = 320,000). AID 2235;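 active = inhibition above the mean inhibition of all tested compounds plus 3 SD, computed separately for each screening campaign, cut at about 15% in these data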
PAFAH1B2 inh – inhibitors of human PAFAH1B2 | recombinant PAFAH1B2, FP-rhodamine activity probe, fluorescence polarization | inhibition, % at 3.39 µM | actives 1.2% (n = 340,000);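 active = inhibition above the mean of all tested compounds plus 3 SD, cut at about 24% in these data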;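 also: 0% = enzyme with DMSO and 100% = wells lacking PAFAH1B2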
PAFAH1B3 inh – inhibitors of human PAFAH1B3; Q15102; recombinant PAFAH1B3, FP-rhodamine probe, fluorescence polarization; inhibition, % at 3.39 µM; actives 0.28% (n = 340,000); AID 492972;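 active = inhibition above the screen-wide average of all tested compounds plus 3 SD, cut at about 25% in these data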;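 also: 0% = enzyme with DMSO only and 100% = wells lacking PAFAH1B3 protein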
pPAFAH inh – pPAFAH (human) enzyme inhibition; actives 1.5% (n = 330,000); recombinant pPAFAH, FP-rhodamine probe fluorescence polarization; inhibition, % at 3.39 µM; Q13093;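 active = inhibition above the mean inhibition across the screen plus 3 SD, cut at about 25% in these data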;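 also: inhibitors block binding of the rhodamine activity-based probe so polarization drops; 0% = enzyme with DMSO and 100% = wells lacking pPAFAH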
PP5 inh confirm – PP5 (human) inhibition, confirmation; shares compounds with PP5 inh; Purified PP5, fluorogenic phosphatase substrate, fluorescence; inhibition, % at 6.7 µM; actives 22% (n = 460); AID 2331; in the data active = inhibition above about 9.5%
PP1 counter 3x – PP1 phosphatase inhibition, counter-screen for PP5 inhibitors | shares compounds with PP5 inh | PP1 enzyme, fluorescent phosphatase substrate | inhibition, % at 6.7 µM | actives 4% (n = 460) | AID 2355; in the data active = inhibition above about 16%
Active calls of the source: *.

O=C(O)c1cc(N/N=C/c2cccnc2)ccc1Cl was read as PP5 inh -0.3, PAFAH2 inh -1.8, PP1 inh -2.5, PAFAH1B2 inh 2.4, PAFAH1B3 inh -2.1 and pPAFAH inh 3.8.
Screening CCOC(=O)CNC(=O)C12CC3CC(C1)CC(c1ccc(C)cc1)(C3)C2 returned PP5 inh 0.9, PAFAH2 inh -3.8, PP1 inh -3.0, PAFAH1B2 inh 3.9, PAFAH1B3 inh 3.2 and pPAFAH inh 11.5.
Cc1ccccc1NCC(=O)N/N=C/c1c(C)c(C(=O)c2ccc(Cl)cc2)n2ccccc12 was read as PP5 inh 4.1, PAFAH2 inh -1.7, PP1 inh 4.0, PAFAH1B2 inh -2.3, PAFAH1B3 inh -4.4 and pPAFAH inh 6.3.
For Cc1cccc(C(=O)OCC(=O)Nc2ccc(N3CCCCC3)cc2)c1O the results were PP5 inh -0.2, PAFAH2 inh 7.5, PP1 inh -0.1, PAFAH1B2 inh 4.9, PAFAH1B3 inh 0.6 and pPAFAH inh 0.9.
`COc1ccc(-c2[nH]ncc2CN2CCN(C(=O)c3ccco3)CC2)cc1F` gave PP5 inh 2.6, PAFAH2 inh 5.6, PP1 inh -1.0, PAFAH1B2 inh 3.4, PAFAH1B3 inh 8.3 and pPAFAH inh 1.1.
For COc1ccc(-c2cc(-c3nnc(-c4ccncc4)o3)c3ccccc3n2)cc1 the results were PP5 inh 0.8, PAFAH2 inh -27.2, PP1 inh 2.0, PAFAH1B2 inh 2.3, PAFAH1B3 inh -5.5 and pPAFAH inh 0.4.
`O=C(O)C1C2C=CC(O2)C1C(=O)Nc1ccc(S(=O)(=O)N2CCc3ccccc32)cc1` (stereo not drawn) gave PP5 inh 16.7*, PAFAH2 inh -2.5, PP1 inh 3.2, PAFAH1B2 inh 19.8, PAFAH1B3 inh -2.0, pPAFAH inh -0.8, PP5 inh confirm 3.4 and PP1 counter 3x 3.2.
Cc1ccc(C(=O)Nc2cccc(C(F)(F)F)c2)cc1NC(=O)c1csc(-c2ccncc2)n1 was read as PP5 inh 3.9, PAFAH2 inh -14.4, PP1 inh 14.9, PAFAH1B2 inh -6.4, PAFAH1B3 inh -4.4 and pPAFAH inh -5.0.
For NNC(=O)c1cc(-c2cccs2)nc2ccccc12 the results were PP5 inh 14.9*, PAFAH2 inh -0.1, PP1 inh 1.7, PAFAH1B2 inh -4.8, PAFAH1B3 inh 3.0, pPAFAH inh 0.8, PP5 inh confirm -2.8 and PP1 counter 3x -1.9.
O=C(COC(=O)c1ccccc1Cl)NC(=O)NCc1ccccc1 was read as PP5 inh 2.7, PAFAH2 inh 2.7, PP1 inh 4.6, PAFAH1B2 inh -1.3, PAFAH1B3 inh 5.0 and pPAFAH inh 3.9.
`Cc1cc(C(=O)NCc2ccco2)c2ccccc2n1` gave PP5 inh -4.5, PAFAH2 inh -0.3, PP1 inh 10.9, PAFAH1B2 inh -3.2, PAFAH1B3 inh 6.2 and pPAFAH inh -4.6.
`CC1CC(C)CN(C(=O)c2ccc3c(=O)n(Cc4ccc5c(c4)OCO5)c(=S)[nH]c3c2)C1` (stereo not drawn) gave PP5 inh 11.1*, PAFAH2 inh -8.1, PP1 inh 13.7, PAFAH1B2 inh 3.3, PAFAH1B3 inh 4.7, pPAFAH inh -0.9, PP5 inh confirm 1.5 and PP1 counter 3x 3.7.
For CC(C)Oc1cc(NC(=O)CS(=O)CC(=O)Nc2cccc(C(F)(F)F)c2)c(Cl)cc1Cl (stereo not drawn) the results were PP5 inh 12.8*, PAFAH2 inh -22.2, PP1 inh 11.8, PAFAH1B2 inh 1.0, PAFAH1B3 inh -19.8, pPAFAH inh -6.4, PP5 inh confirm 5.0 and PP1 counter 3x 4.8.
`Nc1ccc(-c2nc3ccc([N+](=O)[O-])cc3[nH]2)cc1` gave PP5 inh 11.8*, PAFAH2 inh -3.7, PP1 inh -1.3, PAFAH1B2 inh 3.0, PAFAH1B3 inh 2.9, pPAFAH inh 8.7, PP5 inh confirm -5.3 and PP1 counter 3x -3.6.
For COc1ccccc1C(=O)Nc1ccnn1C1CCN(C(=O)c2ccoc2)CC1 the results were PP5 inh 0.5, PAFAH2 inh -1.2, PP1 inh -3.4, PAFAH1B2 inh -2.1, PAFAH1B3 inh -2.7 and pPAFAH inh 2.6.
